# Assay results from the supplement of paper PMC8699584.
# “And” between values parts separate entries of the source, which are not always exact repeats. Equal entries are not always repeated. Structures can show the parent of a compound that is named as a salt. ± gives the standard deviation of the averaged measurements.
# Test system: Molm13
# Experiment: cell viability relative to DMSO control (bortezomib = 0%); higher = less growth inhibition
# Details: 10 nM; 72 h
# Method in brief: (§1)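 In duplicate runs, a library of 679 approved and investigational compounds in 384-well plates received acute myeloid leukemia cells at 1000 cells per well in 50 µL, with each compound at a single 10 nM dose for 72 h. CellTiter-Glo luminescence, read on an EnVision reader, served as the viability measure. Each plate was normalized by linear regression between DMSO-treated cells (100%) and positive-control-treated cells (0%).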
row,Structure (SMILES),cell viability [%]
1,CN(C)CCN(Cc1ccc(Cl)cc1)c1ccccn1 [Chloropyramine hydrochloride],105 ± 27
2,CC(C)(C)NS(=O)(=O)c1cncc(-c2cc(F)c3nc(N)nn3c2)c1,95.9 ± 22
3,CCN1/C(=C/C(C)=O)Sc2ccc(OC)cc21,106 ± 11
4,COc1ccc(CNC(=O)Nc2ncc([N+](=O)[O-])s2)cc1,107 ± 7.3
5,O=C(O)c1ccc2nc(-c3ccccc3)c(-c3ccccc3)nc2c1,98.2 ± 15
6,Cc1cc2c(F)c(Oc3ncnn4cc(OC[C@@H](C)OC(=O)[C@H](C)N)c(C)c34)ccc2[nH]1,101 ± 38
7,CN1CC(O)C2=C/C(=N/NC(N)=O)C(=O)C=C21 (stereo not given) [Carbazochrome],93.7 ± 20
8,CC[C@@](C)(Nc1ccnc(-c2c[nH]c3ncccc23)n1)C(=O)NCC(F)(F)F [Decernotinib(VX-509)],98.6 ± 1.4
9,Cc1ccc(C(=O)Nc2ccc(CN3CCN(C)CC3)c(C(F)(F)F)c2)cc1C#Cc1cnc2cccnn12,6.99 ± 13
10,COC(=O)Nc1nc2cc(C(=O)c3cccs3)ccc2[nH]1 [Nocodazole],112.8 ± 0.63

# Test system: Mv4-11
# Experiment: as above
# Details: 10 nM; 72 h
# Method in brief: as §1
row,Structure (SMILES),cell viability
1,O=C1c2cccc(O)c2C(=O)c2c(O)cccc21 [Antrapurol],109 ± 3.2%
2,Cc1c(NC(=O)c2ccc(C(C)(C)C)cc2)cccc1-c1cn(C)c(=O)c(Nc2ccc(C(=O)N3CCOCC3)cc2)n1,115 ± 8.8%
3,N#Cc1c(-c2ccccc2)cc(-c2cc(Br)ccc2O)[nH]c1=O,114 ± 9.7%
4,COc1ccc2c(c1)c(C1=C(c3c[nH]c4ccccc34)C(=O)NC1=O)cn2CCCN(C)C,103 ± 7.6%
5,COc1ccc(-c2oc3c(CC=C(C)C)c(O)cc(O)c3c(=O)c2O)cc1 [Icaritin],118 ± 1.5%
6,CN(C)CCOc1ccc(-c2nc(-c3ccncc3)c(-c3ccc4c(c3)CC/C4=N\O)[nH]2)cc1,101 ± 4%
7,Cc1cc(C(C)Nc2ccccc2)c2nc(N3CCOCC3)cc(=O)n2c1 (stereo not given),100 ± 3.8%
8,COc1ccc([C@@H]2OC[C@H]3[C@@H]2CO[C@@H]3c2ccc(O[C@@H]3O[C@H](CO)[C@@H](O)[C@H](O)[C@H]3O)c(OC)c2)cc1OC [Forsythin],102 ± 6.1%
9,C[C@@H]1O[C@@H](OC[C@H]2O[C@@H](Oc3c(-c4ccc(O)c(O)c4)oc4cc(O)cc(O)c4c3=O)[C@H](O)[C@@H](O)[C@@H]2O)[C@H](O)[C@H](O)[C@H]1O [Rutin],113.3 ± 0.28%
10,Cc1ccc(F)c(NC(=O)Nc2ccc(-c3cccc4[nH]nc(N)c34)cc2)c1,97.7 ± 10%
11,C[C@@H]1O[C@@H](Oc2cc(O)c3c(=O)c(O[C@@H]4O[C@@H](C)[C@H](O)[C@@H](O)[C@H]4O)c(-c4ccc(O)cc4)oc3c2)[C@H](O)[C@H](O)[C@H]1O [Kaempferitrin],105 ± 3.1%
12,O=C1NC(=O)/C(=C/c2ccc(-c3ccc(F)cc3O)o2)S1,95.5 ± 9.9%
13,COC(=O)c1c2c(c3ccccc3c1O)OC(C)(C)C=C2 [Mollugin],100 ± 7.8%
14,Cc1ccc(CNc2ncnc3ccc(-c4ccc(CO)o4)cc23)o1,107 ± 12%
15,COc1ccc(C2CC(=O)c3c(O)cc(OC4OC(COC5OC(C)C(O)C(O)C5O)C(O)C(O)C4O)cc3O2)cc1OC (stereo not given) [Methyl hesperidin],117 ± 20%
16,Cc1ccc(NC(=O)c2ccc(CN3CCN(C)CC3)cc2)cc1Nc1nccc(-c2cccnc2)n1 [Imatinib (mesylate)],121 ± 22%
17,S=C(NCc1ccc2c(c1)OCO2)N1CCN(c2ncnc3c2oc2ccccc23)CC1 [Amuvatinib(MP470)],103 ± 15%
18,Cn1cc(C2=C(c3cn(CCCSC(=N)N)c4ccccc34)C(=O)NC2=O)c2ccccc21 [Bisindolylmaleimide IX (mesylate)],104 ± 12%
19,CN(C)S(=O)(=O)c1ccc2c(c1)/C(=C/c1cc3c([nH]1)CCCC3)C(=O)N2,109 ± 1.4%
20,NS(=O)(=O)c1ccc(Nc2nc(OCC3CCCCC3)c3[nH]cnc3n2)cc1,109 ± 13%

row,Structure (SMILES),cell viability
1,CC(C)=CCC[C@](C)(O[C@@H]1O[C@H](CO[C@@H]2O[C@H](CO)[C@@H](O)[C@H](O)[C@H]2O)[C@@H](O)[C@H](O)[C@H]1O)[C@H]1CC[C@]2(C)[C@@H]1[C@H](O)C[C@@H]1[C@@]3(C)CC[C@H](O[C@@H]4O[C@H](CO)[C@@H](O)[C@H](O)[C@H]4O)C(C)(C)[C@@H]3CC[C@]12C [Gypenoside XVII],102 ± 7%
2,Cn1cnc(N)c2ncnc1-2 [3-Methyladenine (3-MA)],77.5 ± 24%
3,Cc1nc(Nc2ncc(C(=O)Nc3c(C)cccc3Cl)s2)cc(N2CCN(CCO)CC2)n1 [Dasatinib monohydrate],106 ± 9.4%
4,COc1cc(OC)c(C=C2C(=O)Nc3ccccc32)c(OC)c1,100 ± 12%
5,C[C@H]1[C@H](C)CC[C@]2(C(=O)O[C@@H]3O[C@H](CO[C@@H]4O[C@H](CO)[C@@H](O[C@@H]5O[C@H](C)[C@H](O)[C@@H](O)[C@H]5O)[C@H](O)[C@H]4O)[C@@H](O)[C@H](O)[C@H]3O)CC[C@]3(C)C(=CC[C@@H]4[C@@]5(C)C[C@@H](O)[C@H](O)[C@@](C)(CO)[C@@H]5CC[C@]43C)[C@H]12 [Asiaticoside],114 ± 2.9%
6,Nc1ccc(C(=O)Nc2cccc(-c3nc(N4CCOCC4)c4oc5ncccc5c4n3)c2)cn1,106% and 108%
7,N#Cc1ccc2[nH]c(O)c(-c3ccc(CN4CCOCC4)cn3)c2c1,106 ± 5.3%
8,N#CC1(c2ccc(NC(=O)c3cccnc3NCc3ccncc3)cc2)CCCC1 [Apatinib],110 ± 1.5%
9,CCOC(=O)c1cnc2ccc(-c3cncc(NS(=O)(=O)c4ccccc4)c3)cn12,103 ± 14%
10,Cc1[nH]c(/C=C2\C(=O)Nc3ccccc32)c(C)c1CCC(=O)O,108 ± 14%
11,CN(C)CCN(Cc1ccc(Cl)cc1)c1ccccn1 [Chloropyramine hydrochloride],107 ± 12%
12,CC(C)(C)NS(=O)(=O)c1cncc(-c2cc(F)c3nc(N)nn3c2)c1,105 ± 1.1%
13,CCN1/C(=C/C(C)=O)Sc2ccc(OC)cc21,104 ± 6.5%
14,COc1ccc(CNC(=O)Nc2ncc([N+](=O)[O-])s2)cc1,114 ± 15%
15,O=C(O)c1ccc2nc(-c3ccccc3)c(-c3ccccc3)nc2c1,111.7 ± 0.8%
16,Cc1cc2c(F)c(Oc3ncnn4cc(OC[C@@H](C)OC(=O)[C@H](C)N)c(C)c34)ccc2[nH]1,106 ± 5.3%
17,CN1CC(O)C2=C/C(=N/NC(N)=O)C(=O)C=C21 (stereo not given) [Carbazochrome],107 ± 9.7%
18,CC[C@@](C)(Nc1ccnc(-c2c[nH]c3ncccc23)n1)C(=O)NCC(F)(F)F [Decernotinib(VX-509)],89.3 ± 6.1%
19,Cc1ccc(C(=O)Nc2ccc(CN3CCN(C)CC3)c(C(F)(F)F)c2)cc1C#Cc1cnc2cccnn12,3.31 ± 4.5%
20,COC(=O)Nc1nc2cc(C(=O)c3cccs3)ccc2[nH]1 [Nocodazole],105.5 ± 0.46%
